The text below walks through data of PubChem BioAssay (NCI).

Test in all cases: NCI-60 one-dose screen, 48 h (100 = growth as untreated, 0 = no growth, -100 = all killed)
What all share (conditions): 10 µM unless noted

The test system of assay [1] is NCI-H23 lung.
The test system of assay [2] is NCI-H226 lung.
Assay [3] relates to NCI-H322M lung.
Assay [4] has as its system HOP-62 NSCLC.
In assay [5] the test system is NCI-H460 lung.
The test system of assay [6] is HOP-92 NSCLC.
The test system of assay [7] is NCI-H522 lung.
In assay [8] the test system is A549/ATCC NSCLC.
The subject of assay [9] is 786-0 renal.
The subject of assay [10] is COLO 205 colon.
The test system of assay [11] is DU-145 prostate.
In assay [12] the test system is K-562 leukemia.
Assay [13] deals with MALME-3M melanoma.
The subject of assay [14] is MDA-MB-231 breast.
Assay [15] has as its system RXF 393 renal.
In assay [16] the test system is SF-268 CNS.
In assay [17] the test system is SF-539 CNS.
The test system of assay [18] is UACC-257 melanoma.
Assay [19] deals with M14 melanoma.
Assay [20] deals with SF-295 CNS.

The panel holds about 83,000 compounds, 20% with a hit somewhere; the sample as a whole holds those more often.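 Compound tested at a single concentration for 48 hours in 96-well plates; a percent growth value below 10 was scored as active.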 Unmarked numbers belong to inactive results. Active and inactive are the calls of the source.

Regarding `CCCCCCCCCCCCCCC(C(=O)OCC)C(=O)OCC`, the growth was 105% in assay [1]; 93.3% in assay [2]; 104% in assay [3]; 105% in assay [4]; 109% in assay [5]; 105% in [6]. Further, the growth in assay [7] is 92.6%; in assay [8], 109%; in assay [9], 115%; in assay [10] it was 115%; in assay [11], 110%; in assay [12], 121%. For the same molecule, the growth in assay [13] was 92.8%; in assay [14], 101%; in assay [15] it was 113%; in [16], 110%; in [17], 105%; in assay [18], 106%. For the same molecule, the growth in assay [19] was 108%.

`CCOC(=O)c1c(NC(=O)c2ccccc2)sc2c(O)c(CN(CC)CC)ccc12`: the growth was 2.37% (active) in assay [1]; -21.7% (active) in assay [2]; 50.6% in assay [3]; -17.2% (active) in [4]; 4.01% (active) in [5]; 46.3% in [6]. Further, the growth is -45.3% (active) in assay [7]; 11.4% in assay [8]; 18.5% in assay [9]; -74.7% (active) in assay [10]; -26.9% (active) in assay [11]; 7.52% (active) in assay [12]. For the same molecule, the growth in assay [13] is 38.1%; in assay [14], 1.41% (active); in assay [15] it was -27.4% (active); in [16], 4.48% (active); in assay [17], 6.42% (active); in assay [18], 51%. Besides, the growth in [19] was 14.4%.

Take `COc1cccc(Cn2c(-c3nonc3NC(C)=O)nc3ccccc32)c1`: the growth was 39.8% in assay [1]; 60.9% in assay [2]; 33.7% in [3]; 38.9% in assay [4]; 20.7% in assay [5]; 29.6% in assay [6]. Besides, the growth in assay [7] was -20.6% (active); in assay [8], 41.4%; in assay [9], 45.8%; in [10], 23.8%; in [11], 13.8%; in assay [12], 13.9%. Further, the growth was 42.3% in assay [13]; 46.1% in [14]; -17% (active) in assay [15]; 59.5% in assay [16]; 15% in assay [20]; 36.7% in assay [17]. Moreover, the growth in assay [18] was 52.7%; in assay [19], 14.1%.

Regarding `CN(C)c1ccc(N2Cc3ccccc3OC3=C2C(=O)c2c(O)ccc(O)c2C3=O)cn1`, the growth in assay [1] was -36.7% (active); in assay [2] it was 6.21% (active); in assay [3], -7.76% (active); in assay [4], -45.8% (active); in assay [5] it was 1.55% (active); in assay [6] it was -65.2% (active). Moreover, the growth in assay [7] is -54.2% (active); in [8], -19.7% (active); in [9], -88.9% (active); in assay [10], -81.9% (active); in assay [11], -97.3% (active); in assay [12] it was -20.8% (active). In addition, the growth in assay [13] is -76.9% (active); in [14], -93.6% (active); in assay [15], -87% (active); in assay [16], -32.5% (active); in assay [17] it was -63% (active); in [18] it was -89.9% (active). In addition, the growth in assay [19] was -88.6% (active).

As to `CCc1ccc(Nc2ncnc3c2cnn3-c2cccc(Br)c2)cc1`, the growth in assay [1] was 96.1%; in [2] it was 85.7%; in assay [3], 105%; in [4], 84%; in assay [5], 102%; in assay [6] it was 91.8%. Besides, the growth was 89.1% in [7]; 97.2% in assay [8]; 106% in assay [9]; 104% in assay [10]; 104% in assay [11]; 106% in assay [12]. Further, the growth in assay [13] is 99%; in assay [14] it was 103%; in [15] it was 100%; in [16], 98%; in [17], 102%; in assay [18], 88.6%. Besides, the growth in assay [19] is 98.6%.

With `CCCCCCCCNC(C)C(O)c1ccc(SC(C)C)cc1` (stereo not drawn), the growth is 74.2% in [1]; 96% in assay [2]; 87.9% in assay [3]; 85% in assay [4]; -37.7% (active) in assay [5]; -28.1% (active) in [6]. Further, the growth was 12.1% in [7]; 98.8% in assay [8]; -14.9% (active) in assay [9]; 4.17% (active) in assay [10]; -25.5% (active) in [11]; -59.8% (active) in assay [12]. The growth in assay [13] is -78% (active); in assay [14] it was 89.7%; in [15] it was 37.5%; in [16] it was 34.9%; in assay [17], 26.8%; in assay [18], 56%. Further, in assay [19], the growth is -17.4% (active).

For the molecule `O=c1c2sc3ncc(Cl)cc3c2nnn1-c1cccc(Cl)c1`, the growth is 83.8% in assay [1]; 33.4% in assay [2]; 56.8% in [3]; 47.7% in assay [4]; 22% in assay [5]; 63.8% in [6]. Moreover, the growth in assay [7] is 82%; in [8] it was 42.5%; in assay [9] it was 72.5%; in assay [10], 89.4%; in assay [11], 65.3%; in [12], 68.1%. Also, the growth is 75.3% in assay [13]; 110% in assay [14]; 96.2% in assay [15]; 66.1% in [16]; 82.1% in assay [17]; 112% in assay [18]. Further, the growth in assay [19] was 85.1%.

For `CCN(CC)CCCC(C)N/C(c1cccc(OC)c1)=c1\c(=O)[nH]n(-c2c3ccccc3nc3ccccc23)c(=O)\c1=C(/NC(C)CCCN(CC)CC)c1cccc(OC)c1` (stereo not drawn), the growth is -26.3% (active) in assay [1]; -25.2% (active) in assay [2]; -37.7% (active) in [3]; -22.5% (active) in assay [4]; -34.1% (active) in assay [5]; -70% (active) in assay [6]. In addition, the growth in assay [7] was -85.6% (active); in assay [8], -59.2% (active); in assay [9] it was 3.27% (active); in [10], -90.1% (active); in assay [11], -13.5% (active); in assay [12], -22.1% (active). Moreover, the growth in assay [13] is -93.9% (active); in assay [14] it was -51.9% (active); in [15], -78.3% (active); in [16], -48.8% (active); in assay [17], -91.5% (active); in assay [18], -95.5% (active). Further, the growth in assay [19] was -80% (active).
